Data published in PubChem BioAssay (NCI).
Compounds without any hit were thinned out: in the full panel of roughly 83,000, 20% have a hit.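 Negative percent growth values reflect cell death: -40 means 40% of the cells present at the start died, and -100 means all died.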 Unmarked numbers belong to inactive results. Calls of active or inactive are those of the source. The calls were made as follows: active = growth percent below 10; inactive = the rest.

Assays:
Test in all cases: NCI-60 one-dose screen, 48 h (100 = growth as untreated, 0 = no growth, -100 = all killed)
Conditions in all cases: 10 µM unless noted
[1] = tested on: NCI-H23 lung
[2] = tested on: NCI-H226 lung
[3] = tested on: NCI-H322M lung
[4] = tested on: HOP-62 NSCLC
[5] = tested on: NCI-H460 lung
[6] = tested on: HOP-92 NSCLC
[7] = tested on: NCI-H522 lung
[8] = tested on: A549/ATCC NSCLC
[9] = tested on: 786-0 renal
[10] = tested on: COLO 205 colon

O=S(=O)(NCCCNc1nccc(-c2[nH]c(-c3ccccc3)nc2-c2ccc(F)c(O)c2)n1)c1ccc(C(F)(F)F)cc1
growth [1]: 70.7%
growth [2]: 48.5%
growth [3]: 95.4%
growth [4]: 62.3%
growth [5]: 16.3%
growth [6]: 71.6%
growth [7]: 18.8%
growth [8]: 41.7%
growth [9]: 48%
growth [10]: 88.3%

CCOC(=O)C1=C(C)NC(C)=C(C(=O)OC(C)C)C1c1cccc(C#N)c1 (stereo not given)
growth [1]: 96.7%
growth [2]: 98.1%
growth [3]: 100%
growth [4]: 101%
growth [5]: 101%
growth [6]: 114%
growth [7]: 92.7%
growth [8]: 100%
growth [9]: 90.6%
growth [10]: 114%

O=C(Nc1ccc(N2CCOCC2)cc1)Nc1ccc2c(ccn2C(=O)c2cccc(F)c2)c1
growth [1]: 66.7%
growth [2]: 41.4%
growth [3]: 92.5%
growth [4]: 31.1%
growth [5]: 38.8%
growth [6]: 31.4%
growth [7]: 73.7%
growth [8]: 59.5%
growth [9]: 28.4%
growth [10]: 82.1%

CC(=O)Nc1cc(N2CCOCC2)c2nc(NC(=O)c3[nH]c(C)c(Cl)c3Cl)sc2c1
growth [1]: 77.2%
growth [2]: 37.3%
growth [3]: 92.1%
growth [4]: 69.2%
growth [5]: 64%
growth [6]: 119%
growth [7]: 71.8%
growth [8]: 71.9%
growth [9]: 44.5%
growth [10]: 104%

O=C(/C=C/c1cccc(F)c1)c1cccc(OCCCOc2cccc(C(=O)/C=C/c3cccc(F)c3)c2)c1
growth [1]: 49.2%
growth [2]: 77%
growth [3]: 101%
growth [4]: 132%
growth [5]: 96.1%
growth [6]: 115%
growth [7]: 83.2%
growth [8]: 69.8%
growth [9]: 51%
growth [10]: 82.2%

CN1CCN(Cc2ccc(NC(=O)c3cncc(C#Cc4cnc(N)nc4)c3)cc2C(F)(F)F)CC1
growth [1]: 26.5%
growth [2]: 12.8%
growth [3]: 34.3%
growth [4]: 19.3%
growth [5]: 12.9%
growth [6]: -28.8% (active)
growth [7]: 36.5%
growth [8]: 38%
growth [9]: 40%
growth [10]: 13.2%

N#C/C(=N\Nc1ccc(F)cc1)C(=O)Nc1cc(-c2ccccc2)nn1-c1ccccc1
growth [1]: 0.456% (active)
growth [2]: 2.16% (active)
growth [3]: 0.72% (active)
growth [4]: 18.2%
growth [5]: 4.31% (active)
growth [6]: -21.3% (active)
growth [7]: 6.57% (active)
growth [8]: 11%
growth [9]: 21.3%
growth [10]: -7.35% (active)

Cc1ccc2c(n1)C(=O)C(Cl)=C(Nc1ccc(C(C)C)cc1)C2=O
growth [1]: -56.9% (active)
growth [2]: 61.4%
growth [3]: 84.4%
growth [4]: 126%
growth [5]: 79.7%
growth [6]: 17.1%
growth [7]: -13.7% (active)
growth [8]: 67.8%
growth [9]: 75.6%
growth [10]: 111%

CCOC(=O)c1ccccc1NC1=C(Cl)C(=O)c2nc(C)ccc2C1=O
growth [1]: 81.5%
growth [2]: 100%
growth [3]: 101%
growth [4]: 102%
growth [5]: 99.8%
growth [6]: 118%
growth [7]: 102%
growth [8]: 107%
growth [9]: 104%
growth [10]: 120%

CC(Nc1ncnc2ccc(-c3cnc(N)nc3)cc12)c1ccccc1 (stereo not given)
growth [1]: 50.3%
growth [2]: 20.6%
growth [3]: 2.74% (active)
growth [4]: 31.2%
growth [5]: 35.1%
growth [6]: -0.545% (active)
growth [7]: 11.9%
growth [8]: 32.7%
growth [9]: 23.7%
growth [10]: 49.6%

C=C1CCc2nc(SCC(=O)O)ccc2N1
growth [1]: 95.6%
growth [2]: 99%
growth [3]: 105%
growth [4]: 103%
growth [5]: 102%
growth [6]: 120%
growth [7]: 96.7%
growth [8]: 108%
growth [9]: 106%
growth [10]: 107%

O=C(CCCCCCN1CC(=O)N2[C@@H](C3CC3)c3[nH]c4ccccc4c3C[C@H]2C1=O)NO
growth [1]: 66.4%
growth [2]: 95%
growth [3]: 74.6%
growth [4]: 69.6%
growth [5]: 74.5%
growth [6]: 53.4%
growth [7]: 24.4%
growth [8]: 99%
growth [9]: 108%
growth [10]: 98%

COc1ccc(C(C)=C(c2ccc(OCCN(C)C)cc2)c2ccc(OCCN(C)C)cc2)cc1
growth [1]: -13.7% (active)
growth [2]: -7.67% (active)
growth [3]: -2.39% (active)
growth [4]: -15.8% (active)
growth [5]: -14.8% (active)
growth [6]: -43.6% (active)
growth [7]: -60.1% (active)
growth [8]: -3.07% (active)
growth [9]: -88.5% (active)
growth [10]: -73% (active)

CC1(C)CC[C@]2(C(=O)NCCCCCCN(CCCN)CCCN)CC[C@]3(C)C(=CC[C@@H]4[C@@]5(C)CC[C@H](O)C(C)(C)[C@@H]5CC[C@]43C)[C@@H]2C1
growth [1]: 105%
growth [2]: 100%
growth [3]: 95.1%
growth [4]: 111%
growth [5]: 102%
growth [6]: 101%
growth [7]: 101%
growth [8]: 93.1%
growth [9]: 91.5%
growth [10]: 102%

Cn1c(SCC(=O)c2ccc(Br)cc2)nc2ccccc2c1=O
growth [1]: 85.3%
growth [2]: 90.7%
growth [3]: 95.8%
growth [4]: 105%
growth [5]: 102%
growth [6]: 91.3%
growth [7]: 86.4%
growth [8]: 96.3%
growth [9]: 91.2%
growth [10]: 121%

Cc1cc(NS(=O)(=O)c2ccc(NC(=O)CSc3nc4ccccc4c(=O)n3-c3ccccc3)cc2)no1
growth [1]: 92.2%
growth [2]: 93.4%
growth [3]: 83.9%
growth [4]: 98.5%
growth [5]: 108%
growth [6]: 88.6%
growth [7]: 91.9%
growth [8]: 101%
growth [9]: 104%
growth [10]: 106%

Cc1[nH]c(C(=O)Nc2ccccc2OCc2cccc(C(=O)NCCN)c2)cc1Cl
growth [1]: 102%
growth [2]: 101%
growth [3]: 92.9%
growth [4]: 103%
growth [5]: 100%
growth [6]: 84.5%
growth [7]: 95%
growth [8]: 95.2%
growth [9]: 81%
growth [10]: 102%

O=C1C(SCc2ccccc2)=C(Cl)CN1c1ccccc1
growth [1]: 95.6%
growth [2]: 101%
growth [3]: 97.3%
growth [4]: 104%
growth [5]: 102%
growth [6]: 94.5%
growth [7]: -48.8% (active)
growth [8]: 106%
growth [9]: 104%
growth [10]: 130%
